G9a block: qHTS Assay for Inhibitors of Histone Lysine Methyltransferase G9a; Histone-lysine N-methyltransferase EHMT2 (Homo sapiens), Q96KQ7; G9a H3K9 monomethylation, AlphaScreen, 2 h; Potency, µM (doses to about 102 µM), without a hit: at the highest dose activity, negative = inhibition, most hits filed as inhibitors; actives 8.8% (n = 350,000); AID 504332, 2011; further: on the % scale 0 is the no-effect control and ±100 the full control effect; nearly all actives have a fitted effect of over 75% in size
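Enzyme 20 nM + cpd, 15 min RT; add b-H3K9 pep 500 nM / SAM 20 uM; 2 h RT; anti-H3K9me1 Ab 0.5 ug/mL + SA donor / anti-rabbit acceptor beads 20 ug/mL each, 10 min; AlphaScreen read.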
JMJD2A Tudor: qHTS Assay for Inhibitors of JMJD2A-Tudor Domain. AID 504339, 2011. Lysine-specific demethylase 4A (Homo sapiens), O75164. actives 4.4% (n = 390,000). AlphaScreen JMJD2A-Tudor / H3K4me3 peptide binding. Potency, µM (highest dose often 114 µM), for inactives: top-dose activity change, negative = inhibition, actives largely listed as inhibitors; further: on the % scale 0 is the no-effect control and ±100 the full control effect; nearly all actives have a fitted effect of over 50% in size
Target sequence (O75164 whole entry, looked up, the tested form may be a part): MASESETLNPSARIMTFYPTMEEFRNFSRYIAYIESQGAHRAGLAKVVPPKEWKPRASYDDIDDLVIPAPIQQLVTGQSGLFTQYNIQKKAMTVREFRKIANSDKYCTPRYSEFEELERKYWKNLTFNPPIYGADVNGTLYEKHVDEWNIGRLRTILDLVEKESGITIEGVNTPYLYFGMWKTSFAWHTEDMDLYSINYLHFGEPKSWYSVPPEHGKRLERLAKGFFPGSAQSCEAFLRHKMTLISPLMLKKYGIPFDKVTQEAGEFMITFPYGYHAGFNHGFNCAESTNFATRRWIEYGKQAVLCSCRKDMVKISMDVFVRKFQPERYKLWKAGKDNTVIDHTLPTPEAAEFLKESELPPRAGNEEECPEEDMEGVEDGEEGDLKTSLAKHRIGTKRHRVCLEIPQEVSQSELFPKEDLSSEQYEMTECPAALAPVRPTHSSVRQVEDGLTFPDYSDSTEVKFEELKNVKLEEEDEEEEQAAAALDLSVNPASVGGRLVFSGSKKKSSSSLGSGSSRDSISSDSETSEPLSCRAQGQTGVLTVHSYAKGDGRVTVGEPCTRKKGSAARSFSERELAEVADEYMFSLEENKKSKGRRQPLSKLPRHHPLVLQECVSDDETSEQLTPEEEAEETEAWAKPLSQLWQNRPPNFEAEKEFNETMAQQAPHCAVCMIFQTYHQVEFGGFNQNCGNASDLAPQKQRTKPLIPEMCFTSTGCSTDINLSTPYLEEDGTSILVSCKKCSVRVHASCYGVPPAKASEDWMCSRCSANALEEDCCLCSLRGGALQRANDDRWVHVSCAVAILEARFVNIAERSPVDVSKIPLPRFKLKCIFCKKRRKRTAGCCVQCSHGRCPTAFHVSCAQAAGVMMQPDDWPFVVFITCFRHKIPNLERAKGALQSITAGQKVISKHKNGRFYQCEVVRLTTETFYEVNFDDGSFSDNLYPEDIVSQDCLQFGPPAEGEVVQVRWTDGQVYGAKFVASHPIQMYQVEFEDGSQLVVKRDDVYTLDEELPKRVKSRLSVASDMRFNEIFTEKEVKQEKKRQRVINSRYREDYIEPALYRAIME
ALOX12 inh: Primary qHTS assay for inhibitors of human arachidonate 12S-lipoxygenase (ALOX12): Round 2. purified 12hLO, xylenol orange hydroperoxide absorbance. Potency, µM (top dose mostly 108 µM), without a hit: at the highest dose activity change, negative = inhibition, hits mostly inhibitors. actives 1.1% (n = 580,000). AID 1671190, 2021; further: on the % scale 0 is the no-effect control and ±100 the full control effect
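Hydroperoxide product was detected by ferrous iron/xylenol orange as the 573 to 405 nm absorbance ratio. Arachidonic acid at 40 uM (final) was turned over for 30 min at room temperature by 150 nM human 12hLO, pH 7.0 Hepes buffer, after 15 min compound preincubation.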
BAZ2B block: qHTS Assay for Inhibitors of BAZ2B; AlphaScreen BAZ2B-H3K14Ac peptide displacement; Potency, µM (top dose mostly 114 µM), without a hit: at the top dose activity change, negative = inhibition, most hits filed as inhibitors; AID 504333, 2011; actives 4.4% (n = 360,000); Bromodomain adjacent to zinc finger domain protein 2B (Homo sapiens), Q9UIF8; further: on the % scale 0 is the no-effect control and ±100 the full control effect; nearly all actives have a fitted effect of over 60% in size
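BAZ2B (50 nM) with biotin-H3(5-23)K14Ac peptide (50 nM) in PBS pH 7.4, 0.01% Tween-20, preformed 30 min, then compound 30 min at room temperature; top concentration 110uM. AlphaScreen streptavidin donor/nickel chelate acceptor beads (10 ug/mL final), 20 min dark, signal read.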
Sfp inh: qHTS Assay for Inhibitors of Bacillus subtilis Sfp phosphopantetheinyl transferase (PPTase) | 4'-phosphopantetheinyl transferase ffp (Bacillus subtilis), Q9F4F7 | Biochemical Sfp PPTase activity, qHTS | Potency, µM, for inactives: largest response in the series, negative = inhibition, most hits filed as inhibitors | actives 3.5% (n = 310,000);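 further: the enzyme is Sfp with the accession as filed and its product quenches rhodamine fluorescence; 0% = enzyme reaction without inhibitor and -100% = no enzyme wells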
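After 15 min at room temperature with compound, 15 nM Sfp received 5 uM rhodamine-CoA plus 12.5 uM BHQ-2-ybbR (50 mM Hepes pH 7.6, 10 mM MgCl2). Rate came from the fluorescence difference over 30 min, ex 525/em 598 nm.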
HP1b binding inh: HTS for Inhibitors of HP1-beta Chromodomain Interactions with Methylated Histone Tails; AlphaScreen HP1-beta / biotin-H3K9me3 peptide binding; Potency, µM (series often up to 114 µM), without a hit: at the top dose activity change, negative = inhibition, actives largely listed as inhibitors; actives 0.56% (n = 390,000); further: nearly all actives have a fitted effect of over 70% in size
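Compound inhibition of the preformed complex between 50 nM HP1-beta and 50 nM biotinylated H3K9me3 peptide was read by AlphaScreen. Buffer was PBS pH 7.4 with 0.01% Tween-20. Incubations ran 30 min at room temperature, with 10 ug/mL donor/acceptor beads.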
Numbers without * were called inactive; i = inactive; ? = inconclusive; . = no result given; [ ] = another dose, or the depositor's remark. In the library only some 8.7% were active in any assay of this set; here they are far more common. The call rests on the fitted dose curve; in most records, active means well fitted curve in the direction sought with a large enough effect; inconclusive means small, poorly fitted or top-dose-only effect, or another doubt; inactive means no such curve, though single readings can be large; an effect the other way counts as inactive or inconclusive. Potency means the concentration at half of the fitted maximal effect.

SMILES	G9a block	JMJD2A Tudor	ALOX12 inh	BAZ2B block	Sfp inh	HP1b binding inh
O=C(Nc1nnc(-c2ccco2)o1)c1ccc([N+](=O)[O-])s1	45µM*	?	?	?	-11%	8%
CCOC(=O)c1cc(S(=O)(=O)Nc2cc(F)ccc2C)[nH]n1	18µM*	-29%	?	?	.	20%[57 µM]
CCN1CCN(C(=O)CCCn2nc(C)c3c(C)n(-c4ccc(C)cc4)nc3c2=O)CC1	.	.	2%	.	.	.
CCN(CC)c1ccc(N2C(=O)CSC2=S)cc1	5%	50µM*	i	-4%	8%	?
Cc1noc(NS(=O)(=O)c2ccc(NC(=O)c3ccc(Cl)c(S(=O)(=O)N(C)c4ccccc4)c3)cc2)c1C	50µM*	?	-26%	45µM*	.	-22%
Cc1c2cccn2cc[n+]1C	14µM*	45µM*	32%[57.4 µM]	-2%	-4%	4%
CCCNC(=O)Cc1ccc(NC(=O)N2CCSc3ncccc32)cc1	.	.	3%	.	.	.
Brc1ccc(CSc2nnc(-c3ccccn3)n2Cc2ccco2)cc1	50µM*	-33%	5%	?	-25%	26%
O=C(Nc1nc(-c2ccco2)c(-c2ccco2)s1)C1CC(=O)N(c2ccc3c(c2)OCCO3)C1 (stereo unspecified)	?	25µM*	?	11µM*	10µM*	-87%
O=C1NC(=O)/C(=C/c2ccccc2Oc2ccc(Cl)cc2)S1	-48%[59 µM]	-3%	?	2%	17%	25%
COc1cccc(/C=N/NC(=O)c2ccc(=O)[nH]n2)c1O	-4%	79µM*	6%	50µM*	13%	49%
COc1ccc(/C=N/Nc2ncc(-c3ccccc3)cn2)c(OC)c1	-7%[59 µM]	?	-18%	-5%	-1%	10%
Cc1cccc(N2CCN(Cc3ccoc3)CC2)c1C	10µM*	11µM*	?	50µM*	-10%	?
O=C(C[C@@H]1CCNC[C@@H]1Cc1cc(-c2ccc(F)cc2)on1)NCc1ccccc1	.	.	-7%[176 µM]	.	.	.
O=Nc1ccc(O)c2ncccc12	?	28µM*	?	22µM*	?	-2%
COCCNCCCCOc1c(Cl)cc(C)cc1Br	.	3.2µM*	?	50µM*	-40%	-17%
Cn1nccc1C(=O)NC(=S)Nc1sc2c(c1C#N)CCCCC2	50µM*	-9%	0%	-4%	-17%	14%
OCCN1CCN(CC(O)COCCOc2ccc(Br)cc2)CC1 (stereo unspecified)	-13%[59 µM]	18µM*	-4%	20%	-6%	?
Cc1ccc(NC(=O)Nc2c[nH]c(=O)[nH]c2=O)cc1C	.	.	-34%	.	.	.
CC(=O)c1cc2c(cc1NC(=O)CSc1nnc(C3CC3)n1Cc1ccccc1)OCO2	.	.	-28%	.	.	.
Cc1ccc(-n2c(C)cc(C=C(C#N)C#N)c2C)cc1	-6%[59 µM]	-21%	57%[57.4 µM]	3%	-17%	9%
CCOC(=O)C1=C(C)N(CCCCCC(=O)O)C(=O)NC1c1ccc(Br)cc1 (stereo unspecified)	50µM*	?	-16%	-7%	14%	21%
Cc1cnc(N2C(=O)c3ccc([N+](=O)[O-])cc3C2=O)s1	56µM*	?	-24%	-20%	-4%	-3%
COC(=O)C(N)Cc1ccc(O)cc1 (stereo unspecified)	-41%[59 µM]	-3%	0%	-25%	8%	22%
O=C(NCCc1cccnc1)c1cccc(Cl)c1	.	.	-4%	.	.	.
SMILES	G9a block	JMJD2A Tudor	ALOX12 inh	BAZ2B block	Sfp inh	HP1b binding inh
CCn1ccnc1CN(C)Cc1cn(-c2cccc(C)c2)nc1-c1cccc(F)c1	11µM*	50µM*	-25%	35µM*	45µM*	?
COc1ccc(NC(=O)COC(=O)c2ccc3ccccc3n2)cc1OC	.	-18%	?	.	.	21%
Clc1ccc(C2Cn3nnc(-c4nc(C5CC5)no4)c3CO2)cc1 (stereo unspecified)	.	.	45%	.	.	.
COc1ccccc1Nc1cc(C(=O)N2CCc3ccccc3C2)c2ccccc2n1	9%	.	.	-12%	9%	.
CC(C)(C)CC(=O)N1CCC(C(=O)NCc2cccnc2)CC1	.	.	-9%	.	.	.
O=C(NCCN1CCCC1)c1ccc2c(c1)N(Cc1ccc(F)cc1)C(=O)c1ccccc1S2=O (stereo unspecified)	40µM*	-22%	42%	1%	0%	27%
CCC(CC)C(=O)Nc1ccc(C)cc1C	.	.	26%	.	.	.
Cc1cc(-c2ccc(C)c(S(=O)(=O)NCCCN3CCN(c4ccccc4)CC3)c2)on1	71µM*	?	-3%	?	-2%	-8%[57 µM]
CNc1nc(CCN2C(=O)c3ccccc3C2=O)cs1	13%	-10%	-4%	-38%	2%	14%
CC(C)N(C(=O)CSc1nnc(C2CC2)n1C1CC1)c1ccccc1	50µM*	-11%	6%	-8%	.	13%
Cc1cc(OCCn2cncn2)ccc1[N+](=O)[O-]	.	-4%	13%	7%	-2%	34%
CCN(CC)CCN1C(=O)C(O)=C(C(=O)c2cc3ccccc3o2)C1c1cccnc1 (stereo unspecified)	89µM*	-20%[11.4 µM]	-28%	-2%	6%	50%
Cc1ccccc1OCC(=O)N1CCC(NC(=O)c2ccccc2)CC1	.	.	1%	.	.	.
Cc1ccccc1-c1nc(Nc2ccncc2)c2ccccc2n1	-2%[0.501 µM]	.	35µM*	.	-24%	.
COc1cc(/C=C2/C(=N)N3N=C(C(C)C)SC3=NC2=O)ccc1OS(=O)(=O)c1ccccc1	-14%	-34%	?	-14%	-7%	-17%
Cc1nn(-c2ccccc2)nc1C(=O)c1c(C)[nH]n(-c2ccccc2)c1=O	.	-19%	78%	2%	5%	26%
COc1ccc(CN(CCCN)c2ccc(Br)cn2)cc1	.	-25%	.	.	.	-1%
CS(=O)(=O)c1cccc(C(=O)N2CCCCCC2)c1	.	.	2%	.	.	.
Cc1ccc(-c2nnn(CC(=O)N(Cc3ccc(F)cc3)C(C(=O)NC3CCCC3)c3ccncc3)n2)o1 (stereo unspecified)	?	-15%	?	2%	40µM*	25%
COc1ccc2nc(-c3ccccn3)[nH]c2c1	35µM*	-13%	-10%	?	-23%	45%
COc1ccc(CNCc2cccc3[nH]ccc23)cc1	.	.	-9%	.	.	.
CCOc1ccc(Nc2c3ccccc3nc3ccccc23)cc1	32µM*	-28%[11.4 µM]	?	35µM*	-12%	?

Bioassay records: PubChem, National Center for Advancing Translational Sciences (NCATS)
